Rows were chosen to be rich in hits. Some 6.5% of all compounds tested hit in one or more screens of this group.
MARV entry inh – blocks Marburg virus binding to or entry into cells. AID 540276. Potency, µM (top dose mostly 37.8 µM), inactives show at the top dose activity change, negative = inhibition, actives largely listed as inhibitors. actives 1.8% (n = 300,000). Marburg virus pseudotyped entry inhibition, cell reporter; calls by dose curve; tested in HEK293 cells; note: potency is the fitted concentration of half-maximal effect
VACV mCherry inh – vaccinia inhibition (mCherry reporter) | Vaccinia virus mCherry reporter infection, fluorescence | Potency, µM (titrated, usually from 36.5 µM), for the others: top-dose activity change, negative = inhibition, most hits filed as inhibitors | actives 0.63% (n = 310,000) | AID 720579; calls by dose curve; tested in A549 cells; note: potency is the fitted concentration of half-maximal effect; nearly all actives have a fitted effect of over 35% in size
LASV entry inh – inhibitors of Lassa virus binding or cell entry; Lassa virus pseudotype entry inhibition, cell reporter; Potency, µM (highest dose often 37.9 µM), without a hit: at the top dose activity change, negative = inhibition, most hits filed as inhibitors; actives 1.2% (n = 300,000); calls by dose curve; tested in HEK293 cells; note: potency is the fitted concentration of half-maximal effect; nearly all actives have a fitted effect of over 50% in size
VACV Venus inh – inhibitors of vaccinia virus (Venus reporter); Potency, µM (doses to about 36.5 µM), inactives show at the top dose activity change, negative = inhibition, most hits filed as inhibitors; actives 0.46% (n = 330,000); Vaccinia virus Venus reporter expression, fluorescence; AID 720580; calls by dose curve; tested in A549 cells; note: potency is the fitted concentration of half-maximal effect; nearly all actives have a fitted effect of over 30% in size
FMDV inh – foot and mouth disease virus antiviral activity. Potency, µM (top dose mostly 57.9 µM), for the others: at the top dose activity change, negative = inhibition, most hits filed as inhibitors. FMDV antiviral cell-based qHTS. AID 1159524. actives 1.2% (n = 410,000); calls by dose curve; tested in HEK293T cells; note: read-out not given here; potency is the fitted concentration of half-maximal effect; nearly all actives have a fitted effect of over 45% in size
HCMV inh – blocks human cytomegalovirus replication; HFF cells, HCMV-luciferase reporter, 72 h; active compounds read low; activity change, negative = inhibition, % at 57.5 µM; actives 4.5% (n = 410,000); AID 1259415; in the data active = activity change below about -60%; inconclusive = no clear call, values can overlap the other calls; inactive = above about -39%
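Human foreskin fibroblasts infected with luciferase-reporter HCMV at MOI 1 PFU/cell, compounds at two doses. Luciferase measured 72 h post infection; normalized to buffer-only basal and Salinomycin (10uM) controls.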
Active calls of the source: *; i = inactive; ? = inconclusive; . = no result given; ! = not confirmed by another sample; [ ] = remark or other dose. % is set by controls: 0 for no effect and ±100 for the full control effect.

SMILES	MARV entry inh	VACV mCherry inh	LASV entry inh	VACV Venus inh	FMDV inh	HCMV inh
Cc1ncc2c(c1CNC(=O)c1ccc3c(c1)OCO3)CCN(C(=O)c1cccc(-n3cccn3)c1)C2	.	-8.1%	.	-2.5%	0.2%	.
COc1ccc(NC(=S)Nc2cccc([N+](=O)[O-])c2)cc1	?	.	5.5%	.	20.8%	-96.3*
CCn1c(N)c(C(=O)NCC2CCCO2)sc1=S (configuration not stated)	3.0%	.	13.5%	-4.4%	-22.4%	12.7
COc1ccc2nc(C)cc(Sc3nc4ccccc4s3)c2c1	?	0.794µM*	15.8µM*	1.41µM*	15.8µM*	-98.6*
C=C1C(=O)[C@@]23[C@H](O)C[C@@H]4C(C)(C)CC[C@H](O)[C@@]4(C)[C@@H]2CC[C@@H]1[C@H]3O	?	?	10.3µM*	2.51µM*	?	-97.0*
O=C(CSc1nnc(NC(=O)C2CC2)s1)Nc1ccccc1Cl	?	3.6%	.	-2.8%	21.0%	-63.5*
CC(C)CNc1cccc2c1S(=O)(=O)N(Cc1cccc(F)c1)[C@@H](C)[C@H](c1ccccc1)O2	.	.	.	.	.	-23.9
Cc1ccc(NS(=O)(=O)c2cc(Br)cc3c2N(C(=O)C2CC2)CC3)cc1C	.	?	?	?	-51.4%	-75.2*
O=C(NCc1cccnc1)Nc1cccc(C(F)(F)F)c1	-2.8%[46.1 µM]	-13.9%	19.7%[46.1 µM]	-9.7%	6.4%	-69.6*
Cc1[nH]c2ccccc2c1C(c1c[nH]c2ccccc12)c1c(C)[nH]c2ccccc12	.	6.5%	.	11.4%	.	.
COc1ccc(CN2C(=O)N(c3ccccc3)C(=O)C2c2ccccc2)cc1COc1ccc(NC(C)=O)cc1 (configuration not stated)	.	-23.5%	.	-16.5%	.	.
O=C(CCl)N(c1ccccc1)c1ccccc1	?	i	?	-7.6%	14.1µM*	-98.3*
Cc1ccccc1CNC(=O)c1ccc2c(c1)N(Cc1ccccc1)CCS2	8.91µM*	-21.3%	.	-9.2%	16.4%	-33.5
N#Cc1c(C(F)(F)F)cc(=O)n2c1[nH]c1ccccc12	?	10µM*	?	?	-5.9%	-96.0*
CC(C)CN1CC[C@@]2(CCCN(C(=O)c3ccco3)C2)C1	.	.	.	.	-4.0%	.
COc1ccc(/C=C/c2nc(C#N)c(NCCc3ccccc3)o2)cc1OC	6.5%[46.1 µM]	-2.7%	-7.8%[46.1 µM]	6.4%	2.6%	18.1
O=C(NCc1ccccc1Cl)c1ccc(NC(=O)N2CCSc3ccccc32)cc1	13.9%[46.1 µM]	-4.8%	-9.7%[46.1 µM]	-11.0%	-1.6%	-19.2
COc1cc2c(cc1OC)C(c1ccc(-c3ccc(Cl)cc3Cl)o1)=NCC2	6.31µM*	?	14.1µM*	-29.4%	14.1µM*	?
Cc1ccc(NNC(=O)C(O)(c2cccc(C(F)(F)F)c2)c2cccc(C(F)(F)F)c2)cc1	?	?	?	?	?	-88.7*
COc1ccccc1N(C)S(=O)(=O)c1ccc(C(=O)N(C)Cc2cccc(OC)c2OC)cc1	.	-12.3%	.	-16.7%	?	?
CS(=O)(=O)c1ccc(C(=O)OCC(=O)N2CCN(CCC3CCCCC3)CC2)cc1[N+](=O)[O-]	.	.	.	.	25.1µM*	-102.8*
Cc1ccc2[nH]c(=O)c(CN(CCCO)Cc3nnnn3Cc3ccccc3)cc2c1	.	-4.4%	.	-22.5%	.	.
COc1ccccc1NC(=S)N(Cc1ccco1)Cc1cc2ccc(C)c(C)c2[nH]c1=O	11.2µM*	?	?	?	-21.7%	?
Cc1ccc(-n2nc3c(N4CCC(C(=O)NCc5ccccc5Cl)CC4)nnc(C)c3c2C)cc1	.	?	-14.9%[46.1 µM]	10µM*	?	-27.8
Cc1cccc(CN2CCc3c([nH]c4ccccc34)C2)c1	?	?	?	-4.6%	-12.7%	-10.5
SMILES	MARV entry inh	VACV mCherry inh	LASV entry inh	VACV Venus inh	FMDV inh	HCMV inh
O=[N+]([O-])c1ccc2c(c1)C=C/C2=C\c1ccc(C=S)cc1	.	-23.8%	.	-15.6%	.	.
COc1ccc(C(NC(C)=O)c2ccc3cccnc3c2O)cc1OC (configuration not stated)	.	7.94µM*	.	?	.	.
COC(=O)[C@@H]1[C@@H](CO)[C@@H]2Cn3c(cccc3=O)[C@@H]2N1C(=O)c1ccccc1	.	.	.	.	.	-5.0
O=C(CSc1ncnc2c1oc1ccccc12)N1CCN(c2ccccc2)CC1	1.0%	.	5.8%	.	0.2%	36.9
Cc1cc(C)n2nc(CNC(=O)c3ccc(Cl)cc3)nc2n1	-1.7%[46.1 µM]	-10.3%	1.4%[46.1 µM]	-5.4%	-4.5%	8.9
O=C(COC(=O)c1ccco1)NCc1ccccc1Cl	18.7%[46.1 µM]	-26.8%	13.6%[46.1 µM]	-8.4%	11.4%	18.7
O=C(C1CCC(=O)N(C2CCCC2)C1)N1CCN(Cc2cccc(Cl)c2)CC1 (configuration not stated)	29.4%	-16.6%	-11.9%	-10.4%	-7.4%	-71.6*
Oc1ccc(Cl)cc1C1C=C(c2ccc3c(c2)OCO3)NC(c2ccc(Br)cc2)N1 (configuration not stated)	.	i	.	-6.9%	.	.
CCCS(=O)(=O)N1CCCC(C(=O)NCCOC)C1 (configuration not stated)	.	6.1%	22.8%[46.1 µM]	-1.0%	-5.8%	12.8
CC(C)C[C@H](CO)N(Cc1ccccc1)S(=O)(=O)N(Cc1ccccc1)[C@@H](CO)CC(C)C	.	14.1µM*!	.	?	?	?
Cn1c(=O)c([N+](=O)[O-])c(-n2ccnc2)c2ccccc21	?	-13.0%	?	0.2%	31.6µM*	41.4
COc1cccc(-c2ccnc(-n3ncc(C(=O)N(C)CCc4ccccn4)c3C)n2)c1	.	-12.5%	.	-8.5%	5.6%	.
COc1cc(Nc2cc3c(cn2)nc(Cc2ccccc2)n3C)cc(OC)c1OC	.	.	.	.	.	31.2
Cc1cnc(C)c(-c2cc(F)cc3c2OC(CNC(=O)Cc2c(C)noc2C)C3)n1 (configuration not stated)	.	i	.	-14.0%	-1.9%	.
CCCCOCC1CN(CCCC)S(=O)(=O)c2c(cccc2N2CCCCC2)O1 (configuration not stated)	.	.	.	.	.	-1.1
Cc1ccc(OCCn2c(C3CC(=O)N(Cc4ccc(F)cc4)C3)nc3ccccc32)c(C)c1 (configuration not stated)	?	-10.2%	?	?	-28.1%	-91.6*
C[C@@H]1C=CCC(=O)N[C@@H](c2ccccc2)[C@H](C)C=CCC(=O)N[C@@H]1c1ccccc1	12.4%[14.2 µM]	.	?	.	.	.
CN1C[C@]2(CCN3CCCC(C)(C)[C@@H]32)c2ccccc21	.	.	.	.	.	17.6
Cc1cc(C)c2nc3sc(C(=O)N4CCOCC4)c(N)c3cc2c1	.	.	.	.	-46.5%	-93.7*
Cc1nc(N2CCC(C)CC2)c(C#N)c(C)c1[N+](=O)[O-]	-2.0%[46.1 µM]	-1.9%	?	-5.6%	-20.1%	-14.6
CN1CCN(c2ccccc2NC(=O)c2ccc(-c3cccc(Cl)c3)o2)CC1	12.6µM*	?	-23.7%	?	?	26.6
COc1cc(CNC2CCCCCCC2)cc(Br)c1OCC#N	11.6µM*	-1.1%	-16.6%	-29.4%	0.0%	?
Cc1cccc(NC(=O)CSc2nc3n[nH]c(C)c3c(=N)n2-c2cccc(Cl)c2)c1	.	-18.8%	?	-18.9%	-19.9%	44.3
CCN1C(=O)c2ccccc2S(=O)(=O)c2ccc(C(=O)NCc3ccccc3Cl)cc21	?	-13.3%	-28.3%[46.1 µM]	-12.8%	-5.6%	-29.8
CS(=O)(=O)c1ccc(C(=O)OCC(=O)NC(=O)C2CCCCC2)cc1[N+](=O)[O-]	?	.	?	.	22.4µM*	-77.2*
CC1=C[C@@H](COCc2ccccc2)O[C@@]2(C1)C(=O)N(CC1CC1)c1ccccc12	0.8%[14.2 µM]	.	.	.	.	.
